# Reference: PubChem BioAssay
# Active and inactive are the calls of the source.
# Tests used:
# [1] = test system: Plasmodium falciparum Sir2 (PF13_0152, Sir2A); assay: Plasmodium falciparum Sir2A binding compounds – biochemical, small-molecule microarray, 635 nm fluorescence, primary screen (AID 1098); conditions: fluorescence 635 nm, higher = more signal;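 note: score merges spot fluorescence intensity with its signal-to-noise ratio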
# [2] = probe aDKK1 binding to arrayed compounds – biochemical, biotinylated probe, 635/667 nm fluorescence, primary screen (AID 1099); conditions: small-molecule microarray, higher = more signal;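 note: score merges 667nm spot fluorescence with signal to noise across triplicate slides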
# [3] = probe aCHRDL2 binding to arrayed compounds – biochemical, biotinylated probe, 635/667 nm fluorescence, primary screen (AID 1100); conditions: small-molecule microarray, higher = more signal
# [4] = change in splice reporter luminescence, either direction, cell-based, HEK293, spliceosome inhibition project, primary screen (AID 1101); conditions: HEK293 splicing luciferase reporter, 24 h, higher = more signal, called active from +8 up or from −8 down;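 note: HEK293 cells carrying a splicing-competent luciferase reporter gene; test concentration not given here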
# [5] = molecular target: Fibroblast growth factor 10 (Homo sapiens) (UniProt O15520); assay: compounds binding fibroblast growth factor 10 – biochemical, small-molecule microarray, 635 nm fluorescence, primary screen (AID 1102); conditions: FGF10 binding, fluorescence 635 nm, higher = more signal
# [6] = test system: glycogen synthase kinase-3 (GSK3A per assay name; protocol says GSK3B); assay: compounds binding glycogen synthase kinase-3 – biochemical, small-molecule microarray, 635 nm fluorescence, GSK3A, primary screen (AID 1103); conditions: fluorescence 635 nm, higher = more signal; note: the record names both GSK3A and GSK3B
# [7] = molecular target: Epidermal growth factor receptor (Homo sapiens) (UniProt P00533); assay: compounds binding epidermal growth factor receptor – biochemical, small-molecule microarray, 635 nm fluorescence, primary screen (AID 1104); conditions: EGFR binding, higher = more signal;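 note: score merges 667 nm emission intensity with spot signal to noise over triplicate slides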
# [8] = molecular target: Follistatin-related protein 3 (Homo sapiens) (UniProt O95633); assay: compounds binding follistatin-related protein 3 – biochemical, small-molecule microarray, 635 nm fluorescence, primary screen (AID 1105); conditions: FSTL3 binding, higher = more signal;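 note: score merges emission near 667 nm and signal to noise per printed spot across three slides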
# [9] = molecular target: Dickkopf-related protein 1 (Homo sapiens) (UniProt O94907); assay: small molecules binding DKK1 protein – biochemical, small-molecule microarray, 635 nm fluorescence scan, primary screen (AID 1106); conditions: higher = more signal;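 note: score merges emission near 667 nm with signal to noise over three replicate slides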
# [10] = test system: Inhibin beta A chain (activin A); assay: small molecules binding activin A – biochemical, small-molecule microarray, 635 nm fluorescence scan, primary screen (AID 1107); conditions: INHBA, higher = more signal;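 note: mouse activin A protein probed at 4.33 µg/mL on printed slides; score merges bound-protein fluorescence near 667 nm with spot signal-to-noise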
# [11] = test system: Human papillomavirus type 1a protein E7 (residues 44-93); assay: small molecules binding HPV E7 44-93 – biochemical, small-molecule microarray, residues 44-93, 635 nm fluorescence, primary screen (AID 1108); conditions: fluorescence 635 nm, higher = more signal;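 note: E7 fragment applied at 1 µg/mL in TBST for 1 h at 4 C; score combines spot fluorescence with its signal to noise ratio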
# [12] = hepatitis C replication reporter changes, two-sided – Huh7 cells, luciferase reporter, HCV replication inhibitor project, primary screen (AID 1109); conditions: Huh7 HCV replicon luciferase reporter, 48 h; higher = more signal;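 note: huh7 hepatoma cells harbouring a luciferase neomycin HCV replicon reporter; luciferase luminescence as measure of HCV replicon replication; test concentration not given here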
# [13] = molecular target: Left-right determination factor 2 (Homo sapiens) (UniProt O00292); assay: small molecules binding LEFTY2 protein – biochemical, small-molecule microarray, 635 nm fluorescence scan, primary screen (AID 1110); conditions: higher = more signal
# [14] = molecular target: Calmodulin-1 (Homo sapiens) (UniProt P0DP23); assay: small molecules binding calmodulin-1 with EGTA – biochemical, small-molecule microarray, Cy5-labelled CALM1, profiling panel (AID 1111); conditions: Cy5-CALM1 binding fluorescence, higher = more signal;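 note: labelled calmodulin applied in Tris saline Tween buffer holding calcium plus EGTA and DTT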
# [15] = molecular target: Calmodulin-1 (Homo sapiens) (UniProt P0DP23); assay: small molecules binding Ca-loaded calmodulin-1 – biochemical, small-molecule microarray, Cy5-labelled CALM1, plus calcium, artefact control for SMM control-protein annotation, profiling panel (AID 1112); conditions: Cy5-CALM1 binding fluorescence, higher = more signal;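 note: score merges spot fluorescence with signal to noise from triplicate slides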
# [16] = probe aWnt5a binding to arrayed compounds – biochemical, biotinylated probe, 635/667 nm fluorescence, primary screen (AID 1113); conditions: small-molecule microarray, higher = more signal;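 note: score merges 667 nm fluorescence intensity with signal-to-noise per printed feature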
# [17] = probe aShh binding to arrayed compounds – biochemical, biotinylated probe, 635/667 nm fluorescence, primary screen (AID 1114); conditions: small-molecule microarray, higher = more signal;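 note: probe is biotin-labelled aShh protein from a stem cell growth factor screen; measures binding of labelled protein to compounds printed on the slide; score merges feature fluorescence at 667 nm with signal-to-noise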
# [18] = probe aNog binding to arrayed compounds – biochemical, biotinylated probe, 635/667 nm fluorescence, primary screen (AID 1115); conditions: small-molecule microarray, higher = more signal;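 note: probe is biotinylated aNog protein used at 0.15 µg/mL for 1 h at 4 C; z-score combines 667 nm fluorescence of each spot with its signal to noise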
# [19] = molecular target: Torsin-1A-interacting protein 1 (Homo sapiens) (UniProt Q5JTV8); assay: compound microarray binding of lysate hLAP1 – cell lysate, small-molecule microarray, COS7 lysate, 635/667 nm fluorescence, primary screen (AID 1116); conditions: 635 nm fluorescence, higher = more signal
# [20] = molecular target: Alpha-bungarotoxin (Bungarus multicinctus) (UniProt P60615); assay: compounds binding labelled alpha-BTX control protein – biochemical, small-molecule microarray, Alexa647 label, 635/667 nm fluorescence, artefact control for SMM control protein annotation, profiling panel (AID 1117); conditions: alpha-BTX-A647 binding fluorescence, higher = more signal
# Alpha-bungarotoxin (Bungarus multicinctus), sequence (P60615 whole entry, looked up): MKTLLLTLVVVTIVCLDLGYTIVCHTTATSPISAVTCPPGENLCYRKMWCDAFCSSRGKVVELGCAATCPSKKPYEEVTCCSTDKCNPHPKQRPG
# Dickkopf-related protein 1 (Homo sapiens), sequence (O94907 whole entry, looked up): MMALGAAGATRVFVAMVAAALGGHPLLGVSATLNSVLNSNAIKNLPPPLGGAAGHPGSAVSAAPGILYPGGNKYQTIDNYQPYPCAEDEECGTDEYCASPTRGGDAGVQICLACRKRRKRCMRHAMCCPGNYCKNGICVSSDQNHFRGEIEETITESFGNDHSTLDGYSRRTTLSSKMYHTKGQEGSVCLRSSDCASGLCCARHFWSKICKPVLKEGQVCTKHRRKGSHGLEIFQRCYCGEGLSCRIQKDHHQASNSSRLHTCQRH
# Fibroblast growth factor 10 (Homo sapiens), sequence (O15520 whole entry, looked up): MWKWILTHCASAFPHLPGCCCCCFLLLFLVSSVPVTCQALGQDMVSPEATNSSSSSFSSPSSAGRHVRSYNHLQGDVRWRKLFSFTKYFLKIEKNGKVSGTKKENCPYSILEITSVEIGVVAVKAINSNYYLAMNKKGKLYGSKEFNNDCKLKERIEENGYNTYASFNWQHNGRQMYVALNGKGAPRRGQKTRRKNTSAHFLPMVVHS
# Left-right determination factor 2 (Homo sapiens), sequence (O00292 whole entry, looked up): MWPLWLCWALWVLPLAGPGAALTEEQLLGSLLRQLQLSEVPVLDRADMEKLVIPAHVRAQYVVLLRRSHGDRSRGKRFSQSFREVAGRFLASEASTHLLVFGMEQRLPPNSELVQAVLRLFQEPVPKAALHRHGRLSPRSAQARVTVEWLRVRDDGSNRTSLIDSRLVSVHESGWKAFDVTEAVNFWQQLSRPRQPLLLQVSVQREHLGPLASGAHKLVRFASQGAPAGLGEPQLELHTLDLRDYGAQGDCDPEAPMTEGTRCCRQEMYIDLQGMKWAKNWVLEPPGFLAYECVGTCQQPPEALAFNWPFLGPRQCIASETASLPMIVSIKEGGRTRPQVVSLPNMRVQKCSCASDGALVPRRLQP
# Epidermal growth factor receptor (Homo sapiens), sequence (P00533 whole entry, looked up): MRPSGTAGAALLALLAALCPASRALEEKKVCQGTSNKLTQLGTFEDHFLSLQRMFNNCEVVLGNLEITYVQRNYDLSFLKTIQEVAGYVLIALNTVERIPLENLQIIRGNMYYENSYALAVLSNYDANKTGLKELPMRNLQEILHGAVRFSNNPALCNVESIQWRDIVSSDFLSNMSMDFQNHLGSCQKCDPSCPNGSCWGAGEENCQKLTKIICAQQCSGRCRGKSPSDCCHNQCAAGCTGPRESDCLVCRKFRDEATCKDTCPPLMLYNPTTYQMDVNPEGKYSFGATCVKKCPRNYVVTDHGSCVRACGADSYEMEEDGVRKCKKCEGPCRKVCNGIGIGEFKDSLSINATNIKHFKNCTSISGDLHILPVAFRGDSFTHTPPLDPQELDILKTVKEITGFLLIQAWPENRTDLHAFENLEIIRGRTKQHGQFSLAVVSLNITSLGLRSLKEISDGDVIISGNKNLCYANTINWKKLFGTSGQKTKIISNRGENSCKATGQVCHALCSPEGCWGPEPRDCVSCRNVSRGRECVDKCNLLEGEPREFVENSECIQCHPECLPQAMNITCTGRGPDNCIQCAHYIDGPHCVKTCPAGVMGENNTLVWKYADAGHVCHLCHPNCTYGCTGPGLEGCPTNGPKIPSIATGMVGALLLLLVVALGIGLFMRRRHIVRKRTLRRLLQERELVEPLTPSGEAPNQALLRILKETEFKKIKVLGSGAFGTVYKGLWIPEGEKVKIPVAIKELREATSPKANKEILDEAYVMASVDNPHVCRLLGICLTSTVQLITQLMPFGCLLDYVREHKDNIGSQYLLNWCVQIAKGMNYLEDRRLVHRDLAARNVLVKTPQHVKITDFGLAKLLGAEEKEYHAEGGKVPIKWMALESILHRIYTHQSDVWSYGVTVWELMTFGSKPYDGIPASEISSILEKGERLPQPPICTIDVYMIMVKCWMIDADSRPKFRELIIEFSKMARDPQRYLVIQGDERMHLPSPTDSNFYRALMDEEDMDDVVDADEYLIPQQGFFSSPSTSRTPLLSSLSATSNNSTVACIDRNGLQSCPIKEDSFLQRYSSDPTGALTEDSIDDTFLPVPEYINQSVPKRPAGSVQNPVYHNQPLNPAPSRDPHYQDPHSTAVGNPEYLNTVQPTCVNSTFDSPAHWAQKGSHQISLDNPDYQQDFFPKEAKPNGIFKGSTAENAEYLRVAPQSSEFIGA
# Torsin-1A-interacting protein 1 (Homo sapiens), sequence (Q5JTV8 whole entry, looked up): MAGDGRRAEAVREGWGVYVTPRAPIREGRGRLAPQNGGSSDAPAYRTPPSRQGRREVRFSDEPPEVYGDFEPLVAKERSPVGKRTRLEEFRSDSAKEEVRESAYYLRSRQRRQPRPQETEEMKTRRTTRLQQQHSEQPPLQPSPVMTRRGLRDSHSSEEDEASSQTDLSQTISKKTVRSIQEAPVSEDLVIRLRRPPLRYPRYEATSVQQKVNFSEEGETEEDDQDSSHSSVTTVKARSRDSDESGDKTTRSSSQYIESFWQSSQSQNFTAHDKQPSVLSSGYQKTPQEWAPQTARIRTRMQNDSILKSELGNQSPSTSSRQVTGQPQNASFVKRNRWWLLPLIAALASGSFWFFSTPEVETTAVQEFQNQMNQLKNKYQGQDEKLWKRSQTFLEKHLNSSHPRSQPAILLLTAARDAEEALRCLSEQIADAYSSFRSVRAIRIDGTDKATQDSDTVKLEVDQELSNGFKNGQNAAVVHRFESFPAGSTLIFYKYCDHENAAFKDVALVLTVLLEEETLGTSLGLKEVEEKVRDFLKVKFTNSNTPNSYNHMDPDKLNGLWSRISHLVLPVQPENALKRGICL
# Follistatin-related protein 3 (Homo sapiens), sequence (O95633 whole entry, looked up): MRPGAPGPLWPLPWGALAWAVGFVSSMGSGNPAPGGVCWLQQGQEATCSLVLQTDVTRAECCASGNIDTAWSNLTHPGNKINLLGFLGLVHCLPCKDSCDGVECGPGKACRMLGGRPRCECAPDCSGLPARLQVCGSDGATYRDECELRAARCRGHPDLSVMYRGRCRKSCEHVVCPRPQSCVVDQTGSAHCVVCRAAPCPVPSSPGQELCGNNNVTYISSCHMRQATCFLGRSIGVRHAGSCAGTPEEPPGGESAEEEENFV
SMILES,composite z-score [1],composite z-score [2],composite z-score [3],z-score [4],composite z-score [5],composite z-score [6],composite z-score [7],composite z-score [8],composite z-score [9],composite z-score [10],composite z-score [11],z-score [12],composite z-score [13],composite z-score [14],composite z-score [15],composite z-score [16],composite z-score [17],composite z-score [18],composite z-score [19],composite z-score [20]
CCOC(=O)C1=CCC(c2cc3ccccc3[nH]2)N(CCN2CC(C(=O)OCC)=CCC2c2cc3ccccc3[nH]2)C1 (stereo not given),0.497,0.237,0.368,-1.3 (inactive),0.631,1.03,0.149,0.673,0.0665,1.14,1.34,-1.87,0.0083,0.884,-0.608,-0.0203,0.0639,0.302,0.0389,0.927
CN(C)CCCC[C@@H]1NC(=O)[C@@H]2C[C@H](C(=O)NCCCCCN)[C@H](c3cccc(OCCO)c3)N2C1=O,0.789,-0.0024,-0.21,-1.66 (inactive),0.824,1.16,0.428,0.567,0.565,-0.401,1.11,0.663,0.64,1.77,0.717,-0.174,-0.16,-0.301,1.05,0.293
N#Cc1ccc(C(O)C2C=CC3C(=O)NC(=O)C3N2Nc2ccc(Cl)cc2Cl)cc1 (stereo not given),1.42,0.558,1.13,1.9 (inactive),0.599,-0.344,0.0129,-0.124,-0.577,1.03,0.544,-0.436,-0.535,1.69,0.635,0.0438,0.296,0.732,2.08,0.531
COc1ccc(C(=O)Nc2ccc3c(c2)[C@@]2(O[C@H](CCO)[C@@H]([Si](C)(C)c4ccc(OC)cc4)[C@@H]2C)C(=O)N3Cc2ccccc2)cc1,0.578,-0.267,0.546,-4.86 (inactive),0.517,0.369,0.252,0.527,0.27,1.17,1.28,-5.23,0.219,0.397,0.238,-0.0599,-0.0782,0.56,0.518,0.399
CN(C)CCCNC(=O)[C@@]1(Cc2ccccc2I)c2ccccc2C(=O)N(C2CCCCC2)[C@H]1c1ccc(CO)cc1,0.856,1.13,0.532,-4.61 (inactive),0.269,1.03,0.0863,0.383,0.183,1.32,0.664,-3.49,0.0837,1.71,1.2,-0.0057,1.26,0.0646,1.02,2.57
COc1ccc([Si](C)(C)[C@@H]2[C@@H](CC(=O)N(CCO)Cc3ccccc3)O[C@]3(C(=O)N(Cc4ccc(I)cc4)c4ccccc43)[C@H]2C)cc1,0.625,0.346,0.351,-2.35 (inactive),1.1,0.301,1.03,1.37,1.2,1.58,0.684,-4.03,0.792,1.61,0.54,-0.0718,0.531,-0.0815,1.23,0.375
C[N+](C)(C)CCCC[C@@H]1NC(=O)[C@@H]2C[C@H](C(=O)NCc3ccc(F)cc3)[C@H](c3ccc(O)cc3)N2C1=O,1.12,-0.277,0.216,1.26 (inactive),0.535,-0.933,-0.617,-0.249,0.549,-0.879,0.132,-0.0213,-0.392,-0.1,0.0305,-0.178,-0.381,-0.28,2.44,1.24
C=C(COC)/C(=C/C[C@@H](OC(C)=O)c1ccccc1OCCO)c1cnc2ccccc2c1,1.24,-0.151,-0.112,0.617 (inactive),1.39,0.344,0.26,1.44,0.336,1.78,1.17,-1.95,0.248,0.35,-0.716,-0.1,0.0796,0.329,1.73,1.56
O=C1C[C@@](C(=O)NCc2ccccc2)(c2ccc([N+](=O)[O-])cc2)[C@@H](c2ccc(CO)cc2)N1C1CCCCC1,1.34,-0.437,0.538,-1.97 (inactive),0.42,0.97,0.123,0.645,0.0339,0.953,0.653,-1.24,0.399,-0.175,-0.386,0.0273,0.0697,0.786,1.46,1.72
CC(C)C(CO)N1C(=O)[C@@H]2C3C(=O)OCCC/C=C\[C@H]3OC23C=CCN(Cc2ccccc2)C(=O)[C@@H]13 (stereo not given in full),1.38,-0.0827,0.554,-0.0848 (inactive),0.0565,-0.54,-1.01,-0.794,-0.551,0.111,-1.78,0.537,-1.05,-0.969,0.574,-0.0643,0.254,-0.103,1.14,-1.68
NCCCCCCNC(=O)[C@@H]1C[C@@H]2C(=O)N3CCC[C@H]3C(=O)N2[C@@H]1c1cccc(OCCO)c1,1.23,0.0549,0.798,-1.42 (inactive),0.752,0.851,0.405,1.04,1.2,1.01,-0.0954,0.116,0.738,0.263,-0.334,-0.0286,-0.0035,-0.366,0.572,1.01
